Reference: PubChem BioAssay (Tox21)
Records with an inconclusive call do not appear. A number with no mark means an inactive call. Active and inactive are the calls of the source. Calls come from the whole dose curve.

The compounds below were run against Peroxisome proliferator-activated receptor delta (Homo sapiens) (UniProt Q03181) (assay: qHTS assay to identify small molecule agonists of the peroxisome proliferator-activated receptor delta (PPARd) signaling pathway (AID 743212)). Details: HEK293H PPARd-UAS-bla, beta-lactamase FRET ratio, 17 h; series mostly up to 62.6 µM.
Excerpt: U.S. Tox21 Program National Center for Advancing Translational Sciences [NCATS] NIH Chemical Genomics Center [NCGC] U.S. Environmental Protection Agency [EPA] National Institutes of Environmental Health Sciences [NIEHS] National Toxicology Program [NTP] U.S. Food and Drug Administration [FDA] Tox21 Assay Overview: The peroxisome proliferator-activated receptors (PPARs) are lipid-activated transcription factors of the nuclear receptor superfamily with three distinct subtypes namely PPAR alpha, PPAR delta (PPARd) and PPAR gamma. All these subtypes heterodimerizes with Retinoid X receptor (RXR) and have different physiological functions. […] To identify the compounds that activate PPAR-delta signaling, GeneBLAzer PPAR delta UAS-bla HEK293H cell line (Invitrogen, Carlsbad, CA, USA) containing a beta-lactamase reporter gene under the control of an Upstream Activator Sequence (UAS) was used to screen the Tox21 compound library.
Tox21 Assay Protocol Summary: PPARd-bla cells were dispensed at 3000 cells/6uL/well in 1536-well black wall/clear bottom plates using a Multidrop Combi (Thermo Fisher Scientific, Waltham, MA) dispenser. After the assay plates were incubated at 37 C and 5% CO2 for 5 h, 23 nL of compounds dissolved in DMSO, positive controls or DMSO only was transferred to the assay plate by a Pintool station (Kalypsys, San Diego, CA). The assay plates were incubated at 37C for 17 h. After 1 uL of LiveBLAzerTM B/G FRET substrate was added using a Bioraptr Flying Reagent Dispenser (FRD) workstation (Beckman Coulter, Indianapolis, IN, USA), the plates were incubated at room temperature for 2 h, and fluorescence intensity was measured by an Envision plate reader (PerkinElmer, Shelton, CT).
% is set by controls: 0 for no effect and ±100 for the full control effect.

Sequence of Peroxisome proliferator-activated receptor delta (Homo sapiens) (Q03181 whole entry, looked up): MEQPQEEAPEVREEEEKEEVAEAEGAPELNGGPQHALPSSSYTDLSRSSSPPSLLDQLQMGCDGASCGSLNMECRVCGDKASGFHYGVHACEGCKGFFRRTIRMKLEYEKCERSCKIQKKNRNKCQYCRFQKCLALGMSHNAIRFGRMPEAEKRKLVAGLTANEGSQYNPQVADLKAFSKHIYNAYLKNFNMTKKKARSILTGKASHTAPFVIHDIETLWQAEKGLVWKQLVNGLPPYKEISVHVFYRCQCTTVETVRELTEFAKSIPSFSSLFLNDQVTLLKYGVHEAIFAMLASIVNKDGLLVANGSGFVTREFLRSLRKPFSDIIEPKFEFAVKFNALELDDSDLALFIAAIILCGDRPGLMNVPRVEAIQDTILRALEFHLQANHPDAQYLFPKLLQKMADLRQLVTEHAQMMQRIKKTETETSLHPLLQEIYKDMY

**Q.** For Nc1cc(S(=O)(=O)O)ccc1S(=O)(=O)O, which outcome is on record?
**A.** Its outcome is “inactive”.

**Q.** How did the outcome turn out when O=S(=O)(O)c1cc(O)ccc1O was run?
**A.** Its outcome is “inactive”.

**Q.** How did the outcome turn out when CC(=O)Nc1ncc([N+](=O)[O-])s1 was run?
**A.** The outcome was “inactive”.

**Q.** O=C(Nc1cccc(C2=NCCN2)c1)Nc1cccc(C2=NCCN2)c1 was tested. Which outcome did it give?
**A.** The outcome was “inactive”.

**Q.** How did the outcome turn out when CCC(C)N (stereo not given) was run?
**A.** The outcome was “inactive”.

**Q.** For SCCSCCS, which outcome is on record?
**A.** Its outcome is “inactive”.

**Q.** With CC(=O)/C=C/c1ccco1 as the compound, how does the outcome read?
**A.** The outcome was “inactive”.

**Q.** For CCCCCCCCCCCCCC(=O)OC, which outcome is on record?
**A.** Its outcome is “inactive”.

**Q.** Cc1oc(=O)oc1CN1CCN(c2cc3c(cc2F)c(=O)c(C(=O)O)c2n3C(C)S2)CC1 (stereo not given) was tested. Which outcome did it give?
**A.** Its outcome is “inactive”.

**Q.** O=c1cc(O)c(Cl)c[nH]1 was tested. Which outcome did it give?
**A.** The outcome was “inactive”.

**Q.** How did the outcome turn out when NS(=O)(=O)c1cc2c(cc1Cl)NC(C(Cl)Cl)NS2(=O)=O (stereo not given) was run?
**A.** The outcome was “inactive”.

**Q.** Which outcome does the source give for CCN1CN(CC)CN(CC)C1 here?
**A.** Its outcome is “inactive”.

**Q.** CNC(=O)NC was tested. Which outcome did it give?
**A.** The outcome was “inactive”.

**Q.** How did the outcome turn out when Nc1ccnc(=O)[nH]1 was run?
**A.** The outcome was “inactive”.

**Q.** Which outcome does the source give for Nc1ccc(S(=O)(=O)Nc2ccccn2)cc1 here?
**A.** The outcome was “inactive”.

**Q.** How did the outcome turn out when CCC(C)(CCC(C)C)C(=O)[O-].CCC(C)(CCC(C)C)C(=O)[O-].[Zn+2] (stereo not given) was run?
**A.** Its outcome is “inactive”.

**Q.** C=C(C)C(=O)OC was tested. Which outcome did it give?
**A.** Its outcome is “inactive”.

**Q.** For CCCCC[Si](OCC)(OCC)OCC, which outcome is on record?
**A.** The outcome was “inactive”.

**Q.** For C1CCN2C[C@@H]3C[C@@H](CN4CCCC[C@@H]34)[C@H]2C1, which outcome is on record?
**A.** Its outcome is “inactive”.

**Q.** With Nc1c(NC/C=C\COc2cc(CN3CCCCC3)ccn2)c(=O)c1=O as the compound, how does the outcome read?
**A.** The outcome was “inactive”.

**Q.** For N#CCCOCCOCCC#N, which outcome is on record?
**A.** The outcome was “inactive”.

**Q.** Which outcome does the source give for c1ccccc1 here?
**A.** Its outcome is “inactive”.

**Q.** CCOC(=O)CCc1ccccc1 was tested. Which outcome did it give?
**A.** The outcome was “inactive”.

**Q.** How did the outcome turn out when Cc1cc(C)cc([N+](=O)[O-])c1 was run?
**A.** The outcome was “inactive”.

**Q.** COc1ccc(NS(=O)(=O)c2ccc(N)cc2)nn1 was tested. Which outcome did it give?
**A.** The outcome was “inactive”.

**Q.** For CCCCOC(=O)[C@@H](C)Oc1ccc(Oc2ccc(C(F)(F)F)cn2)cc1, which outcome is on record?
**A.** The outcome was “inactive”.

**Q.** With CC(C)(C)c1ccc(C=O)cc1 as the compound, how does the outcome read?
**A.** Its outcome is “inactive”.

**Q.** CCCCCCCCCCCCC1CO1 (stereo not given) was tested. Which outcome did it give?
**A.** Its outcome is “inactive”.

**Q.** NCCc1ccn[nH]1 was tested. Which outcome did it give?
**A.** Its outcome is “inactive”.

**Q.** How did the outcome turn out when O=S(=O)(O)SSS(=O)(=O)O was run?
**A.** Its outcome is “inactive”.

**Q.** With NC(Cc1c[nH]c2ccccc12)C(=O)O (stereo not given) as the compound, how does the outcome read?
**A.** The outcome was “inactive”.

**Q.** How did the outcome turn out when NC(=O)NNC(N)=O was run?
**A.** The outcome was “inactive”.

**Q.** Which outcome does the source give for CN=C(NC#N)NCCSCc1csc(N=C(N)N)n1 here?
**A.** The outcome was “inactive”.

**Q.** With CC(C)c1ccccc1O as the compound, how does the outcome read?
**A.** Its outcome is “inactive”.

**Q.** How did the outcome turn out when O=C(c1ccc2c(c1)C(=O)OC2=O)c1ccc2c(c1)C(=O)OC2=O was run?
**A.** Its outcome is “inactive”.

**Q.** C=CCCCCCCCCCCC was tested. Which activation did it give?
**A.** The activation was -5.08% [at 5.95 µM].

**Q.** For COc1cccc2sc(N)nc12, which outcome is on record?
**A.** The outcome was “inactive”.

**Q.** For CN(C)CCCNCCC#N, which outcome is on record?
**A.** The outcome was “inactive”.

**Q.** CC(=O)Nc1ccc(C)cc1 was tested. Which outcome did it give?
**A.** Its outcome is “inactive”.

**Q.** CCCCCCCC[Si](OCC)(OCC)OCC was tested. Which outcome did it give?
**A.** The outcome was “inactive”.
